The whole screen tested about 50,000 compounds, of which about 800 (1.6%) showed an effect of 50% or more. The sample as a whole holds a higher share of strong results than the screen did.
Biological target: Bcl-2-like protein 10 (Homo sapiens) (UniProt Q9HD36)
Experiment: TR3 peptide-Bcl-B binding displacers, biochemical primary FP assay, phenotype converters (AID 1240);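 further: 0% = Bcl-B with tracer peptide and DMSO and 100% = tracer peptide lacking Bcl-B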
Details: GST-Bcl-B / FITC-TR3 peptide fluorescence polarization; stronger effect = higher value; compound at 3.75 mg/L

Bcl-2-like protein 10 (Homo sapiens), sequence (Q9HD36 whole entry, looked up): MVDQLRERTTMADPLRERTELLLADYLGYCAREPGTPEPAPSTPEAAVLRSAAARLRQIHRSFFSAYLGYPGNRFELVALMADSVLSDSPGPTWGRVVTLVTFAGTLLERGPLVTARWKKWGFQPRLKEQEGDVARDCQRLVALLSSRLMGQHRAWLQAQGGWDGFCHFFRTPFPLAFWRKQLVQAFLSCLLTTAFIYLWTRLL

Row | Compound | displacement [%]
1 | O=C(/C=C/c1ccc(-c2cccc([N+](=O)[O-])c2)o1)c1ccc(F)cc1 | 3.4
2 | C/C(=N\N=C1\NC(=O)C(CC(=O)NCc2ccccc2)S1)C(C)C (stereo unspecified) | 0.3
3 | COc1ccc(Br)cc1Cn1c(=O)[nH]c2cc(C(F)(F)F)ccc21 | -5.6
4 | COC(=O)C1=C(C)N(c2ccc(Br)cc2)/C(=C\c2ccc(OCC(=O)Nc3ccccc3OC)cc2)C1=O | 20.3
5 | CCOC(=O)C(CCOCCOc1c(C)cc(Cl)cc1C)C(=O)OCC | -9.7
6 | COc1ccc(/C=c2\sc3nnc(-c4ccccc4)n3c2=O)c(OC)c1 | 28
7 | COc1ccc(/C=C(\C#N)c2ccc([N+](=O)[O-])cc2)c(OC)c1 | 110
8 | CCOc1ccc(C(=O)NCc2cccs2)cc1OCC | -0.9
9 | c1ccc(-n2ncnc2-c2ccc3c(c2)OCO3)cc1 | 4.4
10 | Cc1ccc(-n2c(O)c(/C=N/n3cnnc3)c3ccccc3c2=O)cc1 | 5.8
11 | O=C1C2C3C=CC(O3)C2C(=O)N1c1ccccc1I (stereo unspecified) | 17.8
12 | CCOC(=O)C1=C(C)N=c2s/c(=C\c3ccc(OCC)cc3)c(=O)n2C1c1ccccc1 (stereo unspecified) | -1
13 | COC(=O)c1ccc(-n2c(C)cc(/C=C3\C(=O)NC(=O)N(c4ccc(OC)cc4)C3=O)c2C)cc1 | 115
14 | CCCC1=NN2C(=N)/C(=C/c3ccc(-c4ccc([N+](=O)[O-])cc4Br)o3)C(=O)N=C2S1 | 129
15 | O=S(=O)(c1ccc2ccccc2c1)N(CC(O)CN1CCOCC1)c1ccccc1 (stereo unspecified) | -0.7
16 | O=C(N(c1cccc(C(F)(F)F)c1)C1C=CS(=O)(=O)C1)C(F)(F)F (stereo unspecified) | 14.6
17 | COc1ccccc1NS(=O)(=O)c1cccc2c1C(=O)c1ccccc1C2=O | 3
18 | COc1ccc(-n2c(SCC(=O)Nc3ccc(C)cc3)nc(O)c(Cc3ccccc3)c2=O)cc1 | 22.8
19 | COc1ccc(-c2nc3ccccc3o2)cc1NC(=O)c1cc2ccccc2cc1OC | -8.6
20 | Cc1ccc(C(=O)Nc2cccc3ccccc23)o1 | 16.6
21 | Cc1ccc(-n2c(C)cc(/C=C3\NC(=O)NC3=O)c2C)cc1C | 11.1
22 | COc1cc(NC(=O)CCCOc2ccccc2)c(OC)cc1Cl | 71.9
23 | O=C(CCCN1C(=O)/C(=C\c2cccs2)SC1=S)Nc1nc2ccccc2s1 | 12.7
24 | Cc1ccc(C)c(N2C(=O)C3C4C=CC(C4=C4CCCC4)C3C2=O)c1 (stereo unspecified) | 3.8
25 | CSc1ccccc1NC(=O)c1ccc([N+](=O)[O-])cc1 | 10.7
26 | CC(C)c1ccc(/C=C2\SC(=S)N(Cc3ccccc3)C2=O)cc1 | 2.6

Row | Compound | displacement [%]
27 | Cc1ccc(-n2nc3cc(C)c(NC(=O)c4ccco4)cc3n2)cc1 | 107
28 | CCC1S/C(=N\N=C\c2cccc3ccccc23)NC1=O (stereo unspecified) | 127
29 | O=C(Nc1ccc(-c2nc3ncccc3o2)cc1)c1ccc(Br)o1 | -1.9
30 | CN(C)c1ccc(/C=N/Nc2cc(N3CCOCC3)ncn2)cc1 | -14.2
31 | CC1CC(C)CN(C(=O)c2ccc(Cl)cc2Cl)C1 (stereo unspecified) | -3.8
32 | CN1C(=O)NC(=O)/C(=C/c2cccn2-c2cccc([N+](=O)[O-])c2)C1=O | 115
33 | COc1ccc(NC(=O)C2=C(C)NC(=O)NC2c2cccc(OC)c2)cc1 (stereo unspecified) | -15.9
34 | Cc1ccc(C(=O)Nc2ccccc2C(=O)NC(Cc2c[nH]c3ccccc23)C(=O)O)cc1 (stereo unspecified) | 7.1
35 | O=C(COC(=O)C1CC(=O)N(c2ccc(Cl)cc2)C1)c1ccccc1 (stereo unspecified) | 9.1
36 | COC(=O)c1ccccc1NC(=O)CSc1nc2ccc(N3C(=O)c4ccccc4C3=O)cc2s1 | 3.2
37 | COc1ccc(N=Cc2c(O)n(-c3cc(OC)ccc3OC)c(=O)[nH]c2=O)cc1 | 103
38 | CCCCc1ccc(/C=C2/C(=O)ON=C2c2ccccc2)s1 | 40.8
39 | O=C1NC(=O)N(c2ccccc2)C(=O)/C1=C\c1ccc(OCc2ccccc2F)cc1 | 12.9
40 | CC(C)COc1ccc(C(=O)Nc2ccc(-c3nc4ncccc4o3)cc2)cc1 | 50.1
41 | CCN1C(=O)/C(=C\c2ccc(Br)cc2)SC1=S | 7.1
42 | CCCC1=C(C(=O)OCC)C(c2ccc(CC)cc2)NC(=O)N1 (stereo unspecified) | -8.5
43 | CCC1=NN2C(=N)/C(=C/c3ccc(-c4ccc(Cl)cc4)o3)C(=O)N=C2S1 | 66.7
44 | N#C/C(=C\c1ccc(Cl)cc1)c1nn(CCO)c(N)c1C#N | 11.2
45 | COc1ccc(C2=C/C(=C/c3ccc(OC)c(Br)c3)C(=O)O2)cc1 | 11
46 | COC(=O)C1=NN(C(C)=O)C(O)(c2ccccc2)C1 (stereo unspecified) | 2.1
47 | O=[N+]([O-])c1ccc(N2CCN(S(=O)(=O)c3ccc(Cl)cc3)CC2)c(C(F)(F)F)c1 | 8.3
48 | N#C/C(=C\c1ccc(-c2ccc3c(c2)COC3=O)o1)c1nc2ccccc2[nH]1 | 58.6
49 | COc1ccc(Br)cc1C(=O)Nc1ccc(-c2nc3ccccc3o2)cc1 | 134
50 | O=C(Nc1cccc2nsnc12)c1ccco1 | 4
51 | Oc1ccc2ccccc2c1C=Nc1ccc2oc(-c3ccccc3Br)nc2c1 | 120
52 | O=C(NN1C(=O)/C(=C/c2ccc(O)cc2)SC1=S)c1ccccc1Br | -72.2

Row | Compound | displacement [%]
53 | c1ccc2nc(NCc3ccncc3)ccc2c1 | -8.8
54 | CCOC(=O)c1cc(-c2ccc(C=C3C(=O)N(C)C(=O)N(C)C3=O)o2)ccc1Cl | 111
55 | CCC1=NN2C(=N)/C(=C/c3ccc4c(c3)OCO4)C(=O)N=C2S1 | 3
56 | COC(=O)c1c(NC(=O)/C=C/c2ccco2)sc(C)c1C | -12.6
57 | O=c1[nH]cc(N=Cc2ccccc2)c(=O)[nH]1 | -2.8
58 | O=C1NCC(c2ccccc2)C1C(=O)N/N=C\c1cc([N+](=O)[O-])cc(Br)c1O (stereo unspecified) | 5.6
59 | O=C1NC(=O)N(c2ccc(Cl)cc2)C(=O)/C1=C/c1ccc(-c2ccc(Cl)c(C(=O)O)c2)o1 | 72.5
60 | Cc1ccc(-c2ccc(C(=O)Nc3cccnc3)o2)cc1Cl | 5.6
61 | O=C(N=Nc1c(O)[nH]c2ccc([N+](=O)[O-])cc12)c1cccc(Br)c1 | 3.3
62 | CC(=O)c1ccc(NC(=O)c2cnccn2)cc1 | 37.3
63 | O=C1NN(c2ccccc2)C(=O)/C1=C/c1ccc(-c2ccccc2Cl)o1 | -13.5
64 | CCn1c2ccccc2c2cc(C=Nc3ccccc3C(=O)Nc3ccccc3)ccc21 | -5.9
65 | O=C(O)c1cc(S(=O)(=O)N2CCCCC2)ccc1O | -1.5
66 | O=c1[nH]c2ccccc2nc1/C=C(\O)c1cccs1 | 98.7
67 | O=C(Nc1ccc2c(c1O)C(=O)c1ccccc1C2=O)c1ccccc1 | 12.7
68 | Cc1ccc(N2C(=O)c3ccc(C(=O)Nc4cccc(C)c4C)cc3C2=O)c(C)c1 | 6.6
69 | Clc1ccc(OCCCN2CCCCC2)cc1 | -10
70 | COc1ccc(/C=C2\C=C(c3ccc(Cl)cc3)OC2=O)c(OC)c1 | 25.2
71 | COc1cc(C=O)ccc1OC(C)c1ccccc1 (stereo unspecified) | 1.1
72 | O=C(/C=C/c1ccc(S(=O)(=O)Nc2ccccc2)cc1)C1C(=O)c2ccccc2C1=O | 31.1
73 | CCCOP(=O)(OCCC)C(Nc1ccc(Cl)cc1)c1ccc(Br)cc1 (stereo unspecified) | 17.1
74 | Cc1cc(C)c2oc(-c3cccc(NC(=O)COc4ccccc4[N+](=O)[O-])c3)nc2c1 | -24.2
75 | CN(C)c1ccc(C(O)C(C)(O)c2nc3ccccc3n2C)cc1 (stereo unspecified) | 6.1
76 | O=C(Nc1ccccc1[N+](=O)[O-])c1c(-c2cnc3ccccc3c2C(=O)Nc2ccccc2[N+](=O)[O-])cnc2ccccc12 | -1.5
77 | COc1cc(C=C2C(=O)NC(=O)NC2=O)ccc1OCCOc1ccc(C)cc1 | 32.2
78 | COc1cc(/C=C2/C=C(c3ccccc3)OC2=O)ccc1C | -4.5

Row | Compound | displacement [%]
79 | COc1cc(NS(=O)(=O)c2ccc(C)cc2)cc(OC)c1O | 13.5
80 | CC(=O)N1CCN(c2ccc(C(=O)c3ccccc3)cc2F)CC1 | 0.4
81 | NC(=S)N/N=C/c1cccn1-c1ccc([N+](=O)[O-])cc1 | -1
82 | O=C(Nc1ccccc1Cl)c1cncc(Br)c1 | 118
83 | CC(=O)NC1=NC(=O)/C(=C\c2ccc(-c3ccc(C(=O)O)cc3)o2)S1 | -27
84 | O=C1c2cccc3c(N4CCNCC4)ccc(c23)C(=O)N1c1ccc(Cl)cc1 | 101
85 | COc1cccc(OCCn2cc(C=C3C(=O)NC(=O)NC3=O)c3ccccc32)c1 | 15.2
86 | COc1ccc(C=C2C(=O)c3ccccc3C2=O)c(OC)c1 | 181
87 | O=c1/c(=C/c2cn(Cc3ccc(F)cc3)c3ccccc23)sc2nc3ccccc3n12 | 2.3
88 | CCN(CC)c1ccc(/C=C2\C(=O)NC(=O)N(c3ccc(Br)c(C)c3)C2=O)o1 | 42.6
89 | CSc1ccccc1NC(=O)CSc1nc2ccccc2o1 | 18.9
90 | COc1ccc(OC(C)C(=O)Nc2ccc3c(c2)OCCO3)cc1 (stereo unspecified) | -4.5
91 | COc1cccc(C2NC(=S)NC(C)=C2C(=O)Nc2cccc(Cl)c2)c1 (stereo unspecified) | -14
92 | COc1ccc(CC(c2nc3ccccc3[nH]2)C(C)c2nc3ccccc3[nH]2)cc1 (stereo unspecified) | 8
93 | CCN1C(=O)/C(=C\c2cn(Cc3ccccc3)c3ccccc23)SC1=S | 3.3
94 | CCCC1=NN2C(=N)/C(=C/c3ccc(-c4ccc(F)cc4)o3)C(=O)N=C2S1 | 135
95 | CCC(=O)Oc1cc2oc(=O)c(CC)c(C)c2cc1CC | 10.1
96 | COc1ccc(/C=N\N2CCN(c3ccccc3)CC2)cc1 | -0.3
97 | CCOC(=O)c1c(NC(=O)CC2SC(N)=NC2=O)sc2c1CCCC2 (stereo unspecified) | 6.3
98 | O=C1/C(=C/c2ccc(O)cc2)SC(=S)N1Cc1ccco1 | -13.3
99 | Cc1ccc(/C=C2\SC(=S)N(CCC(=O)Nc3nccs3)C2=O)cc1 | 19.4
100 | O=C(CSCC(=O)Nc1ccccc1)NCc1ccco1 | -20.8
101 | O=C1c2ccccc2C(=O)c2c1cc(Cl)cc2N1CCCCC1 | 2.8

From PubChem BioAssay AID1240 (Sanford-Burnham Center for Chemical Genomics, 2008)
